Source: PubChem BioAssay (NCI)
About 83,000 compounds went through this panel and 20% of them were active in at least one assay; those are over-represented in the sample as a whole.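 48-hour exposure, single concentration, 96-well plates; percent growth endpoint where 0 means no net growth. Active: below 10.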 The source made the active and inactive calls.

Key:
Experiment in all cases: NCI-60 one-dose screen, 48 h (100 = growth as untreated, 0 = no growth, -100 = all killed)
Conditions in all cases: 10 µM unless noted
[1] = test system: NCI-H23 lung
[2] = test system: NCI-H226 lung
[3] = test system: NCI-H322M lung
[4] = test system: HOP-62 NSCLC
[5] = test system: NCI-H460 lung
[6] = test system: NCI-H522 lung
[7] = test system: A549/ATCC NSCLC
[8] = test system: 786-0 renal
[9] = test system: COLO 205 colon
[10] = test system: DU-145 prostate
[11] = test system: K-562 leukemia
[12] = test system: MALME-3M melanoma
[13] = test system: MDA-MB-231 breast
[14] = test system: RXF 393 renal
[15] = test system: SF-268 CNS
[16] = test system: SF-295 CNS
[17] = test system: SF-539 CNS
[18] = test system: UACC-257 melanoma
[19] = test system: M14 melanoma

Measured: growth

COC(=O)C(Br)(C(=O)OC)C(Br)C(Br)C(Br)c1ccccc1 (configuration not stated)
active: [6] -84.5% | [14] -20.8%
inactive: [1] 94.1% | [2] 91.8% | [3] 102% | [4] 120% | [5] 100% | [7] 97.9% | [8] 86% | [9] 30.1% | [10] 89.3% | [11] 19.9% | [12] 47.5% | [13] 89% | [15] 101% | [16] 114% | [17] 26.6% | [18] 56.4% | [19] 44.2%

CC(=O)N1N=C(C2C(=O)N(C)C(=O)N(C)C2=O)CC1c1ccccc1C(=O)O (configuration not stated)
inactive: [1] 98.3% | [2] 108% | [3] 97.1% | [4] 97.2% | [5] 104% | [6] 83.3% | [7] 98.4% | [8] 98.2% | [9] 108% | [10] 103% | [11] 87.5% | [12] 104% | [13] 104% | [14] 104% | [15] 96.7% | [16] 112% | [17] 104% | [18] 95.7% | [19] 96.7%

ClCc1c(Cl)c(Cl)c(Cl)c(CCl)c1Cl
active: [4] -28.8% | [6] -64.6% | [9] -87.4% | [11] -20.8% | [12] -40.3% | [14] -75.9%
inactive: [1] 82.8% | [2] 35% | [3] 94% | [5] 73.8% | [7] 94.9% | [8] 76.3% | [10] 14.8% | [13] 47.8% | [15] 33.5% | [16] 97.5% | [17] 97.6% | [18] 19.9% | [19] 35.5%

COc1ccccc1/C=C/C(=O)CCC(=O)O
inactive: [1] 106% | [2] 104% | [3] 101% | [4] 96.2% | [5] 111% | [6] 103% | [7] 108% | [8] 96.7% | [9] 120% | [10] 108% | [12] 101% | [13] 114% | [14] 127% | [15] 111% | [16] 105% | [17] 97.5% | [18] 115% | [19] 99.8%

Clc1ccccc1CNc1c2ccccc2nc2ccccc12
active: [5] 8.83% | [9] 0.525% | [11] 5.33% | [17] 6.15%
inactive: [1] 21.6% | [2] 38.9% | [3] 27% | [4] 40.9% | [6] 28.5% | [7] 19.2% | [8] 24.5% | [10] 31.8% | [12] 19% | [13] 29% | [14] 15% | [15] 46.6% | [16] 21.7% | [18] 44.3% | [19] 18.1%

CC1=CC(=O)OC1C/C=C(\C)CCC1[C@@]2(C)CCC[C@@](C)(C(=O)O)C2CC[C@@]1(C)O (some centres not stated)
inactive: [1] 68.4% | [2] 43.7% | [3] 55% | [4] 51.7% | [6] 59.3% | [7] 29.3% | [8] 54.6% | [9] 86.7% | [10] 36.8% | [11] 28.4% | [12] 58.4% | [13] 34.3% | [14] 49.2% | [15] 71.4% | [16] 85.5% | [17] 81.3% | [18] 48.6% | [19] 25.7%
active: [5] 9.27%

Cc1c(C(=O)Nc2ccccc2F)sc2c(=O)[nH]cnc12
inactive: [1] 94% | [2] 102% | [3] 94.1% | [4] 96.1% | [5] 51.6% | [6] 66.6% | [7] 88.3% | [8] 98.4% | [9] 97.8% | [10] 112% | [11] 47.4% | [12] 88.3% | [13] 86.2% | [14] 107% | [15] 106% | [16] 85.4% | [17] 109% | [18] 88.7% | [19] 75.1%

Clc1ccc(-c2nc(-c3cccs3)no2)cc1
inactive: [1] 89.9% | [2] 97.3% | [3] 99.4% | [4] 85.9% | [5] 97.4% | [6] 85.8% | [7] 94.8% | [8] 94.5% | [9] 109% | [10] 97.4% | [11] 101% | [12] 111% | [13] 84.2% | [14] 114% | [15] 102% | [16] 108% | [17] 102% | [18] 86.4% | [19] 105%

CCCC(CCC)(C(N)=O)C(=O)O
inactive: [1] 105% | [2] 98.5% | [3] 111% | [4] 98.6% | [5] 115% | [6] 97.2% | [7] 97.8% | [8] 113% | [9] 106% | [10] 108% | [11] 120% | [12] 111% | [13] 116% | [14] 124% | [15] 102% | [16] 107% | [17] 120% | [18] 102% | [19] 108%

NC(CCC(=O)NC(CS)C(=O)NCC(=O)O)C(=O)O (configuration not stated)
active: [14] -24.6%
inactive: [1] 108% | [2] 101% | [3] 126% | [4] 103% | [5] 106% | [6] 98.3% | [7] 94.2% | [8] 109% | [9] 104% | [10] 112% | [11] 84.2% | [12] 122% | [13] 117% | [15] 103% | [16] 104% | [17] 105% | [18] 101% | [19] 108%

COc1ncnc2[nH]cc(CN3CCN(c4ccc(F)cc4)CC3)c12
inactive: [1] 98.4% | [2] 103% | [3] 107% | [4] 107% | [5] 108% | [6] 95.1% | [7] 96.5% | [8] 103% | [9] 116% | [10] 116% | [11] 108% | [12] 103% | [13] 117% | [14] 111% | [15] 104% | [16] 98.1% | [17] 108% | [18] 99.8% | [19] 106%

CCN1C(=O)N(CC)C2C1N=C(SC)N2/N=C/C=C/c1ccccc1OC (configuration not stated)
inactive: [1] 21.9% | [2] 34.8% | [3] 31.7% | [4] 25.2% | [7] 17.7% | [8] 14.5% | [12] 31.9% | [13] 21.2% | [14] 11% | [15] 23.5% | [16] 10.6% | [18] 55.3%
active: [5] 6.18% | [6] -32.8% | [9] -48.9% | [10] 5.61% | [11] 6.68% | [17] -4.87% | [19] 4.55%

c1ccc2c(N=NSc3ncnc4nc[nH]c34)c3ccccc3nc2c1
active: [1] -8.68% | [2] -23% | [3] 8.38% | [4] -49.9% | [5] 2.58% | [6] -74.9% | [7] -24.4% | [8] -5.12% | [9] -95.3% | [10] 8.43% | [12] -17.9% | [13] 5.25% | [14] -20.8% | [15] 3.15% | [17] 5.02% | [18] -13.9% | [19] -25.4%
inactive: [16] 20.1%

CCCCCCCCCCCC1=NC(C)(C)CN1CCO
active: [9] -57.7%
inactive: [1] 65.1% | [2] 88.2% | [3] 87.7% | [4] 56.4% | [5] 46.2% | [6] 69.2% | [7] 89.9% | [8] 70.4% | [10] 77.8% | [12] 88.9% | [13] 53.7% | [14] 35.4% | [15] 67.2% | [16] 81.4% | [17] 78.9% | [18] 77.9% | [19] 48.4%

O=S1(=O)NCCCN1CCNc1nccc(-c2c(-c3cccc(O)c3)nc3sccn23)n1
active: [19] 7.6%
inactive: [1] 83.7% | [2] 84.9% | [3] 85.1% | [4] 118% | [5] 67.1% | [6] 76% | [7] 124% | [8] 59.3% | [9] 32.6% | [10] 74.2% | [12] 17.3% | [13] 50.7% | [14] 64.3% | [15] 81.3% | [16] 112% | [17] 70.3% | [18] 39.9%

C=C(COC(C)=O)[C@H]1CC/C(C)=C/CC/C(C)=C/CC[C@@]2(C)O[C@H]2C1
inactive: [1] 106% | [2] 108% | [3] 102% | [4] 107% | [5] 106% | [6] 95.3% | [7] 105% | [8] 96% | [9] 148% | [10] 109% | [11] 100% | [12] 93.5% | [13] 107% | [14] 112% | [15] 97.2% | [16] 110% | [17] 114% | [18] 100% | [19] 106%

COc1ccc(-c2cnnn2-c2nonc2-n2cccc2)cc1
inactive: [2] 23.6% | [3] 49.6% | [4] 27.2% | [7] 26% | [8] 36.6% | [12] 47.8% | [13] 33.5% | [15] 35.1% | [18] 65.6%
active: [1] 3.55% | [5] 7.52% | [6] -4.72% | [9] -43.1% | [10] 9.22% | [14] -18.3% | [16] -17.2% | [17] -13.9%
